Assay outcomes as filed in PubChem.
ELG1 DNA repair: blocks ELG1-dependent DNA repair in HEK293T cells. AID 504467. actives 2.3% (n = 330,000). Potency, µM (series often up to 46.1 µM), inactives show top-dose activity change, negative = inhibition, actives largely listed as inhibitors. HEK293T ELG1-luciferase reporter, luminescence, 16 h; DNA damage induced by 5-fluorouridine; also: potency is read from the fitted curve at half-maximal effect; nearly all actives have a fitted effect of over 55% in size
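Cells (2,000 per well) received 5-fluorouridine plus test compound or DMSO and were incubated 16 hr at 37 °C, 5% CO2. Luciferase activity was read by luminescence 30 min after ONE-Glo addition; signal suppression marked inhibition of damage-induced ELG1 function.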
IL1B secr inh: blocks inflammasome-driven IL-1 beta release; THP-1 LPS/ATP IL-1B secretion, AlphaLISA, 16 h; stronger effect = lower value; AID 743279; activity change, % at 57.5 µM; actives 4.7% (n = 360,000); in the data active = activity change below about -50%; inconclusive = mostly about -30% to -49%
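Secreted IL-1B measured by AlphaLISA bead assay after 16 h compound exposure of THP-1 cells; compounds (final up to 57.5 uM) added 1 h before LPS (250 ng/mL) and ATP (1.25 mM) stimulation; lower signal means less secretion.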
RORgamma inh: ROR gamma (mouse) transcription inhibition; P51450; Drosophila S2 Gal4-RORgamma UAS-luciferase reporter, 20 h; Potency, µM (top dose mostly 53.6 µM), without a hit: top-dose activity change, negative = inhibition, usual class: inhibitors; actives 5.4% (n = 310,000); AID 2551; also: potency is read from the fitted curve at half-maximal effect; nearly all actives have a fitted effect of over 60% in size
Target sequence (P51450 whole entry, looked up, the tested form may be a part): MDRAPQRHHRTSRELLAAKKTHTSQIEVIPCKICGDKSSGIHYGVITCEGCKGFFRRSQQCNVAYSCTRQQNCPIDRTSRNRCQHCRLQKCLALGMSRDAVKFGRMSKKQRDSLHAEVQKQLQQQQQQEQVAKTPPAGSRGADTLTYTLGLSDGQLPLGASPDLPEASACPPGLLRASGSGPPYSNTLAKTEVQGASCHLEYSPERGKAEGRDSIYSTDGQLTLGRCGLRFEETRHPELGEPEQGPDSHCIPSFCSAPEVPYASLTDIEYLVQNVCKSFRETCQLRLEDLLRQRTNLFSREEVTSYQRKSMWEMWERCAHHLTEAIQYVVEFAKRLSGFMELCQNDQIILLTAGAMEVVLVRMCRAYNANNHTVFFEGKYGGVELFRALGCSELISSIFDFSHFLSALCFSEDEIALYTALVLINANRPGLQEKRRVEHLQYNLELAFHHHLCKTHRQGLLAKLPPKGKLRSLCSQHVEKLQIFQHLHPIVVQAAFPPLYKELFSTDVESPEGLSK
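ROR gamma transcriptional activity was tracked as Gal4-UAS luciferase output in stably transfected Drosophila Schneider cells, with compound added 1 hr before 700 uM copper sulfate induction and a 20 hr ambient-temperature incubation.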
DT40 TDP1 no CPT: qHTS for Inhibitors of human tyrosyl-DNA phosphodiesterase 1 (TDP1): qHTS in cells in absence of CPT. DT40 Tdp1-/- hTDP1 cells, no CPT, ATP luminescence, 48 h. AID 686978, 2013. Potency, µM (highest dose often 46.2 µM), for inactives: top-dose activity change, negative = growth inhibition, most hits filed as inhibitors. actives 15% (n = 420,000); also: potency is read from the fitted curve at half-maximal effect; nearly all actives have a fitted effect of over 55% in size
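Compound effects on proliferation are scored in DT40 Tdp1-/-;hTDP1 cells in the absence of CPT. ATP levels (CellTiter-Glo luminescence) are recorded after a ≥48 hr, 37 °C incubation.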
VP16 counter: counter-screen for ROR gamma inhibitors: Gal4-VP16 reporter; Drosophila S2 Gal4-VP16 UAS-luciferase, luminescence, 20 h; actives 3.5% (n = 310,000); Potency, µM (series often up to 53.6 µM), for inactives: at the highest dose activity, negative = inhibition, usual class: inhibitors; AID 2546;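 also: Gal4-VP16 expression switched on by copper sulfate through the metallothionein promoter; potency is read from the fitted curve at half-maximal effect; nearly all actives have a fitted effect of over 50% in size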
DT40 TDP1 CPT: DT40-hTDP1 cell growth loss with CPT | chicken DT40 Tdp1-/-;hTDP1 cells + 20 nM CPT, ATP luminescence, 48 h | Potency, µM (highest dose often 46.2 µM), inactives show top-dose activity change, negative = growth inhibition, usual class: inhibitors | actives 12% (n = 420,000); also: potency is read from the fitted curve at half-maximal effect; nearly all actives have a fitted effect of over 55% in size
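Chicken DT40 Tdp1-/- cells stably complemented with human TDP1 were seeded at 400 cells/well in medium containing 20 nM camptothecin, exposed to pin-transferred compounds, and grown at 37 °C for at least 48 hr. Viability was read as ATP luminescence.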
* = called active by the depositor; ? = inconclusive; · = no result given; ! = not confirmed by another sample; [ ] = remark or other dose. An excerpt weighted towards active compounds, which were near 21% of everything screened. Unless noted, calls follow the shape of the dose curve; as a rule, active = well fitted curve in the direction sought with a large enough effect; inconclusive = small, poorly fitted or top-dose-only effect, or another doubt; inactive = no such curve, though single readings can be large; an effect the other way counts as inactive or inconclusive. % is scaled to controls: 0 for no effect and ±100 for the full control effect.

SMILES	ELG1 DNA repair	IL1B secr inh	RORgamma inh	DT40 TDP1 no CPT	VP16 counter	DT40 TDP1 CPT
C[C@]12CC[C@H](O)CC1=CCC1C2CC[C@]2(C)C(=O)[C@H](Br)CC12 (stereo partly specified)	?	-106*	·	?	·	?
CCCCc1ccc(NC(=O)c2cccn(Cc3ccc(Cl)cc3)c2=O)cc1	·	·	·	-22%	·	-22%
COC(=O)[C@H]1[C@@H](OC(=O)c2ccccc2)C[C@@H]2CC[C@H]1N2C	·	·	·	-10%[92.5 µM]	·	?
Cc1cc(N(CCCl)CCCl)ccc1C=NNC(=O)c1cccnc1	·	0	·	?	·	10µM*
O=C(c1cc(F)ccc1F)C1CCCN(Cc2cccc(Cl)c2)C1 (stereo unspecified)	1%	17	16%	?	-1%	-19%
NC(CCc1ccccc1)c1csc(NC(=O)Nc2ccccc2Oc2ccccc2)n1 (stereo unspecified)	·	-79*	·	6.5µM*	·	6.5µM*
c1cc2c(cc1-c1ccc3c(c1)OCO3)CNCc1cnnn1-2	·	0	·	?	·	?
C=CCn1c(O)c(/C(C)=N/N2CCCCCC2)c(=O)[nH]c1=O	10%	76	-5%	?	5%	?
c1ccc(N=NNc2ccccc2)cc1	·	·	18%	·	5%	·
CC(C)[C@@H]1CN[C@H](C(=O)O)[C@@H]1CC(=O)O	·	·	33%	-16%	10%	-1%
C#CC1(O)CCC2C3CCC4=CC(=O)CCC4=C3C=CC21C (stereo unspecified)	·	3	·	15µM*	·	8.2µM*
CCN(CC)Cc1cc(Nc2ccnc3cc(Cl)ccc23)ccc1O	-17%	-77*!	2%	23µM*!	-5%	16µM*!
Cn1c(=O)c(Oc2ccc(F)cc2)c(O)c2ccccc21	?	13	4%	-8%	0%	-7%
CP(=O)(Nc1ccc(Cl)cc1)c1nc2c(s1)CCCC2 (stereo unspecified)	?	36	32%	?	-4%	?
CN(C)c1ccc(/C=C/c2ccnc3c(O)cccc23)cc1	·	·	·	10µM*	·	-98%
CC(=O)OC[C@]12C[C@H](OC(=O)CC(C)C)C(C)=C[C@H]1O[C@H]1[C@H](O)[C@@H](OC(C)=O)[C@@]2(C)[C@]12CO2	·	·	0.025µM*	0.0092µM*	-90%	0.012µM*
CC(=O)N1CCN(c2ccc(OCC3CO[C@@](Cn4ccnc4)(c4ccc(Cl)cc4Cl)O3)cc2)CC1 (stereo partly specified)	·	·	2%	6.5µM*	?	7.3µM*
CN1C(=O)C(=Cc2ccc(SC3CCCCC3)o2)C(=O)N(C)C1=O	15%	10	-19%	-1%	15%	-3%
C[C@H]1CN([C@@H](C)CO)C(=O)CCCn2nncc2CO[C@H]1CN(C)C(=O)Oc1ccc2ccccc2c1	·	24	·	9.2µM*	·	16µM*
O=C(CCc1nnc(CCCCc2ccccc2)o1)N1CCCC(O)C1 (stereo unspecified)	?	0	7%	16%	13%	-3%
CC(C)(C)c1nc(N2CCN(C(=O)c3ccco3)CC2)c2nnn(Cc3ccccc3Cl)c2n1	-11%	-9	?	21µM*	?	?
O=C1NCc2c1c1c3ccccc3[nH]c1c1[nH]c3ccccc3c21	·	·	·	2.8µM*	·	3.2µM*
O=C(O)C(Cl)(Cl)Cl	·	18	4%	19%	-1%	-8%
OCC(Br)(Br)Br	·	·	-5%	·	-6%	·
CCc1nc2ccc(C(=O)NCCN3CCNC3=O)cn2c1N(CC)Cc1cccc(Br)c1	·	-4	·	?	·	?
SMILES	ELG1 DNA repair	IL1B secr inh	RORgamma inh	DT40 TDP1 no CPT	VP16 counter	DT40 TDP1 CPT
Oc1ccc2c3c1O[C@H]1[C@@H](O)CC[C@@]4(O)[C@@H](C2)N(CC2CCC2)CC[C@]314	13%	-3	·	0%	·	3%
C/C(N)=C(/C#N)C(=O)CSc1nc2cc(Cl)ccc2c(=O)n1-c1ccc(C)cc1	?	10	?	?	-22%	-6%
Cc1nc2cc(-c3cccc(F)c3)nn2c(C)c1CCC(=O)N1CCC2(CC1)OCCO2	11%	0	?	?	-2%	16µM*
COc1ccc(NC(=O)N2C[C@@H]3C[C@@H](C2)c2cccc(=O)n2C3)c(OC)c1	11%	13	-26%	-1%	0%	5%
COc1cccc(-c2nn3c(=O)cc(CN4CCN(C(=O)COc5ccccc5C)CC4)nc3s2)c1	·	·	·	23µM*	·	?
Cc1ccnc2c1NC(=O)c1cccnc1N2C1CC1	-16%	5	-1%	8.2µM*!	0%	6.5µM*!
COc1ccc(C(c2nnnn2-c2ccc3c(c2)OCCO3)N2CCC(n3c(=O)[nH]c4ccccc43)CC2)cc1 (stereo unspecified)	·	?	·	16µM*	·	?
Cc1ccccc1-c1nc(CS(=O)CC(=O)N2CCN(c3cc(Cl)ccc3C)CC2)c(C)o1 (stereo unspecified)	·	·	·	13µM*	·	16µM*
O=C(Cc1ccc([N+](=O)[O-])cc1)N1CCN(Cc2ccc3c(c2)OCO3)CC1	?	·	1%	-20%	-1%	1%
Cc1cccc(OP(=O)(Oc2ccccc2)OC(c2ccccc2)C(F)(F)F)c1 (stereo unspecified)	?	-1	-3%	18µM*	1%	-22%
C[C@]12CC[C@H]3[C@@H](CCC4=C(Cl)C(=O)CC[C@@]43C)[C@@H]1CC[C@@H]2O	·	·	·	?	·	-8%
Cc1cccc(N2C(=O)CSC23C(=O)N(CC(=O)Nc2cccc(Cl)c2)c2ccccc23)c1 (stereo unspecified)	·	·	·	16µM*	·	23µM*
CCN(CC)C(=O)N[C@@H]1C[C@H]2c3cccc4[nH]cc(c34)C[C@@H]2N(C)C1	·	·	-8%[16.9 µM]	·	7%[17 µM]	·
O=c1c2ccccc2nc2n1CCS2(=O)=O	1%	-89*	-5%	-109%	?	2.9µM*
Cc1ccc(S(=O)(=O)N2CCCC2c2cccnc2)cc1 (stereo unspecified)	0%	21	10%	-26%	-5%	8%
CCCCCCC1CC(C)(C(=O)CNc2nncs2)OC1=O (stereo unspecified)	1%	48	?	-20%	-12%	15%
